# Compound activity as filed in PubChem BioAssay.
# An excerpt weighted towards active compounds, which were near 11% of everything screened.
# ALDH1A1 block: blocks purified human ALDH1A1 activity. P00352. Purified ALDH1A1, NADH fluorescence, propionaldehyde substrate. Potency, µM (titrated, usually from 75.3 µM), inactives show top-dose activity, negative = inhibition, hits mostly inhibitors. 7.3% of 220,000 active;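 further: potency means the concentration at half of the fitted maximal effect; plate controls were no enzyme wells and a reference inhibitor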
# Target sequence (P00352 whole entry, looked up): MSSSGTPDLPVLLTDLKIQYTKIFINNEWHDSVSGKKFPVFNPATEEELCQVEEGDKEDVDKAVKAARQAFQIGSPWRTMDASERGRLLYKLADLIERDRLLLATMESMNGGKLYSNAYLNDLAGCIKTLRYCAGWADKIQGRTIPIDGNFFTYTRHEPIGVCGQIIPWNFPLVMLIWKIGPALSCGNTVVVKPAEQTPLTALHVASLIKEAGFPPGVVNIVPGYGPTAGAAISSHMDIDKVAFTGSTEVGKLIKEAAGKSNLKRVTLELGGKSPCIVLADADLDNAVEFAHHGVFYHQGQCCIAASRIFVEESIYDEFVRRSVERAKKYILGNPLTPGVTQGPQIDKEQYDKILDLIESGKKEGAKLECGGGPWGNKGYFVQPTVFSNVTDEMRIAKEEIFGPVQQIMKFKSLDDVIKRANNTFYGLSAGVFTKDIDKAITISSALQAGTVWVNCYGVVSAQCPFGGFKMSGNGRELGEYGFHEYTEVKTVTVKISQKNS
# IMPase cell inh: IMPase inhibition in cells | P97697 | CHO-M1 cells, IP1 accumulation, HTRF TR-FRET ratio | inhibition (IP1 accumulation), % at 46.1 µM | 120,000 tested, under 10 active; active means well fitted curve in the direction sought with a large enough effect in the signal ratio, not every such curve was filed as active; inconclusive means small, poorly fitted or top-dose-only effect, or a change in a side signal; inactive means no such curve, though single readings can be large or run the other way; the % refers to the signal ratio;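 further: cells stimulated with carbachol in lithium chloride buffer; plate controls were DMSO basal wells for no effect and reference inhibitor wells for full effect; higher means more IMPase inhibition seen as more IP1 and lower FRET ratio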
#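 Measured: the HTRF emission ratio (665/620 nm) plus the 620 nm donor channel, each fitted to the Hill equation to give AC50. Cells were CHO-M1 given compounds up to 46 uM and a 30 min carbachol stimulation at 37C.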
# HPGD block: HPGD (human) dehydrogenase inhibition | Potency, µM, inactives show top-dose activity change, negative = inhibition, hits mostly inhibitors | AID 894 | 4.3% of 150,000 active | purified HPGD, NADH fluorescence kinetic, PGE2 substrate; further: potency means the concentration at half of the fitted maximal effect
#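 20 nM HPGD preincubated 15 min at room temperature with compound in 50 mM Tris-HCl pH 8, 0.01% Tween 20. Started with 1 mM NAD+ and 30 uM prostaglandin E2; NADH fluorescence (360/450 nm) read 5 times over 30-s intervals, last minus first.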
# PNC inhibitor: perinucleolar compartment assembly inhibition; PC3M PTB-GFP, PNC prevalence imaging, 16 h; stronger effect = lower value; activity change (PNC), negative = inhibition, % at 10 µM; 3.1% of 140,000 active; AID 2417;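 active means readout at or below -70, meaning at least 70% loss of cells showing the perinucleolar compartment, a nuclear body marking cancer cells; inconclusive means readout between -30 and a set limit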;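 further: plate controls were DMSO wells for no effect and camptothecin positive control wells for full effect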
#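 PC3M cells stably expressing PTB-GFP, 750–1000 cells/well, treated 16 h at 37 °C with compound (23 nl of library stock), in duplicate. After paraformaldehyde fixation and Hoechst stain, imaged at 20x; PNC prevalence scored by image analysis.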
# IMPase Li cell: cell-permeable IMPase inhibitors with lithium potentiation; 0.35% of 210,000 active; CHO-M1 cells, IP1 TR-FRET (IP-One), carbachol + lithium; Potency, µM (series often up to 59.4 µM), for the others: top-dose activity, negative = IMPase inhibition, usual class: inhibitors; active means well fitted inhibition curve with a large enough effect; inconclusive means small, poorly fitted or top-dose-only effect; inactive means no such curve, though single readings can be large or run the other way;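 further: IP1 builds up when IMPase is blocked and the TR-FRET signal falls; potency means the concentration at half of the fitted maximal effect; plate controls were basal vehicle for no effect and high inhibitor control for full effect; nearly all actives have a fitted effect of over 50% in size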
#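 Test compounds were applied to CHO-M1 cells previously cultured for 16–30 h at 2000 per well. A small lithium amount accompanied them; after 30 min at 37C, IP1 was quantified by TR-FRET.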
# * marks the source's active call; other numbers are inactive results; ? = inconclusive; / = no result given; [ ] = dose if it differs, or a comment. Unless noted, the call rests on the fitted dose curve; in most records, active means well fitted inhibition curve with a large enough effect (not every such curve was filed as active); inconclusive means small, poorly fitted or top-dose-only effect, or another doubt; inactive means no such curve, though single readings can be large or run the other way. Unless noted, on the % scale 0 is the no-effect control and ±100 the full control effect.
SMILES,ALDH1A1 block,IMPase cell inh,HPGD block,PNC inhibitor,IMPase Li cell
CC(C)N(C(=O)COC(=O)[C@@H]1CC(O)CN1S(=O)(=O)c1ccc(C(C)(C)C)cc1)C(C)C (some centres undefined),8.91µM*,/,/,/,8.0%
N#CCCn1c(=O)c(-c2cccc(C#N)c2)nc2cnc(N3CCOCC3)nc21,?,/,/,/,-5.9%
O=C(NCCC1=CCCCC1)C1CCC(CNS(=O)(=O)c2ccccc2)CC1 (centres undefined),0.562µM*,/,-13.2%,-12.2,-2.8%
Cn1c(SCCCC(=O)c2ccc(Br)cc2)nnc1-c1ccncc1,7.2%,1.2,17.8µM*,4.6,27.0%[38.3 µM]
C(#Cc1ccc(C#CCN2CCCC2)cc1)CN1CCCC1,-12.2%,0.7,-12.4%,-89.8*,18.3%
CC(N)(C(=O)O)c1ccc(S(=O)(=O)O)cc1 (centres undefined),?,/,/,/,-4.5%
CCCCN1C(=O)C(NC(C)=O)c2ccccc21 (centres undefined),0.112µM*,-5.5,2.6%,12.4,1.1%
COc1ccccc1NS(=O)(=O)c1cccc(C(=O)N/N=C2\CC(=O)CC(C)(C)C2)c1,-3.2%,-6.3,-19.8%,7.9,1.1%
CCOC(=O)C1=C(C)NC(=S)NC1c1ccc(OC(=O)c2ccco2)cc1 (centres undefined),2.24µM*,/,-9.6%,37.1,0.6%
CC(=Nc1ccccc1)Nc1ccccc1,2.3%,-2.0,-7.3%,?,13.2%[38.3 µM]
CCOC(=O)N1CCN(c2ccccc2OC)CC1,0.3%,/,/,/,/
COc1cc(C)c(NC(=S)Nc2ccc(C)c(Cl)c2)cc1OC,?,/,-13.4%,-18.3,2.2%
CCN(CC)S(=O)(=O)c1ccc2c(c1)c(=O)c(C(=O)NCc1cccs1)cn2C,11.2µM*,/,-11.7%,17.5,2.8%
CCCCCCCCCC(=O)N[C@@H](CN1CCOCC1)[C@@H](O)c1ccccc1,/,-0.3,/,/,/
O=C(O)c1cccc(Nc2nc(Nc3ccccc3)nc(N3CCCC3)n2)c1,3.2%,/,/,/,-5.5%
CCOc1ccc(/C=C2\SC(=S)NC2=O)cc1OC,?,/,/,/,12.8%
O=S(=O)(NCc1csc(-c2ccccc2)n1)c1ccc(Cl)s1,-2.9%,-16.1,17.8µM*,93.8,2.9%
CCOC(=O)c1c(NC(=S)Nc2ccccc2)sc2c1CC(C)(C)SC2,2.51µM*,-12.6,?,25.8,-5.1%
CCOC(=O)Cn1nnnc1C(CC)N(Cc1cc2c(C)cc(C)cc2[nH]c1=O)C1CCCC1 (centres undefined),17.8µM*,-3.4,-6.7%,?,6.3%[38.3 µM]
COc1ccc(OCC(=O)Nc2ccc(C)cc2)cc1,4.8%,-3.7,15.8µM*,?,22.6%[38.3 µM]
c1ccc2c(c1)OCC(c1nnc3sc(-c4ccc5c(c4)OCO5)nn13)O2 (centres undefined),?,-3.4,?,32.2,-9.5%[38.3 µM]
N/C(=N\OC(=O)/C=C/c1ccccc1Cl)c1ccncc1,10µM*,/,/,/,-0.6%
CCOC(=O)OCC1OC(c2ccccc2)C=CC1Oc1ccc(F)cc1C (centres undefined),5.6%[13.5 µM],/,/,/,/
CCn1c(=N)n(CC(=O)c2cccc([N+](=O)[O-])c2)c2ccccc21,-5.5%,/,-0.7%,-6.4,-0.1%
COc1cc(/C=C2/C(=O)NN(c3ccc(Cl)cc3)C2=O)ccc1OC(=O)c1ccco1,?,/,7.94µM*,19.2,0.1%
SMILES,ALDH1A1 block,IMPase cell inh,HPGD block,PNC inhibitor,IMPase Li cell
CCOc1ccc(/C=C2\SC(=S)N(C)C2=O)cc1OC,5.5%,/,/,/,/
S=c1cnc2ccccc2[nH]1,3.16µM*,/,/,/,8.5%
CC(=O)C1CCC2C3CC(C)C4=CC(=O)CC[C@@]4(C)C3C(O)C[C@@]12C (some centres undefined),-1.0%,/,-0.7%,/,11.3%
O=C(O)C1CCCN1S(=O)(=O)c1cccc2nsnc12 (centres undefined),4.4%,/,/,/,2.8%
Cc1ccc(NC(=O)CN(C)C(=O)CSc2nnc(C(F)(F)F)n2C)cc1,2.2%,/,/,/,-11.7%
CCOC(=O)c1[nH]c2c(c1-c1ccccc1)C(=O)CC(c1ccc(OCC)cc1)C2 (centres undefined),16.0%,/,-2.3%,?,-11.3%
N#Cc1ccc(CN2CCCC3(CCN(C(=O)c4ccncc4)CC3)C2)cc1,-1.6%,/,-4.0%,/,13.6%
COc1ccc(C(C)(C)C)cc1NC(=O)COC(=O)c1ccc([N+](=O)[O-])o1,?,/,/,/,3.2%
